Test results from PubChem BioAssay AID686940 (The Scripps Research Institute Molecular Screening Center, 2013).
About 2,600 (0.7%) of roughly 370,000 compounds were called active. Only a selection was taken, and actives are over-represented in it overall. Unmarked numbers belong to inactive results.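 How the source made its calls: active means inhibition above a per-plate cutoff, mean inhibition of test wells between control levels plus 3 SD (cut at about 38% in these data); inactive means the rest.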

The compounds below were run against COUP transcription factor 2 (Homo sapiens) (UniProt P24468) (assay: COUP-TFII reporter suppression in human cells – cell-based, luciferase reporter, HEK293T, luminescence, primary screen (AID 686940;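 further: cells cotransfected with COUP-TFII expression vector driving the NGFI-A reporter; 0% = median of COUP-TF2 test wells and 100% = reporter-only cells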)). Conditions: HEK293T NGFI-A luciferase reporter, at 8.6 µM, stronger effect = higher value.
COUP transcription factor 2 (Homo sapiens), sequence (P24468 whole entry, looked up): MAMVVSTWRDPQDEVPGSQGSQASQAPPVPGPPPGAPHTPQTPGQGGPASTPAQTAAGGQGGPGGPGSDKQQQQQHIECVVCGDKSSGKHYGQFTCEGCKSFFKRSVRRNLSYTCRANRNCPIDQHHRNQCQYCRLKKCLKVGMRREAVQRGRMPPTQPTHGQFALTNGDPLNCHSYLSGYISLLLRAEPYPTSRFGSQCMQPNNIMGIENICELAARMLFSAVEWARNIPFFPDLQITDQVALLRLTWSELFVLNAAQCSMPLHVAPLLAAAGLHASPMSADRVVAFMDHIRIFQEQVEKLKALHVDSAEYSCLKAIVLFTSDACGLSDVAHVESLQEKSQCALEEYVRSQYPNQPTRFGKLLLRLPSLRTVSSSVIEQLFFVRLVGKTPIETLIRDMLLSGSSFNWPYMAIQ

| Structure (SMILES) | inhibition |
| --- | --- |
| C=CCN1C(=O)[C@H](CC(=O)NCCCN2CCCC2=O)[C@@]2(C(=O)OCC)CCCC=C12 | -4.55% |
| C=CCN1C(=O)[C@@H](CC(=O)N2CCN(C(=O)c3ccco3)CC2)[C@]2(C(=O)OC)CCCCC=C12 | -0.82% |
| Cc1ccc(NC(=O)CN(C)CC(=O)Nc2cccc(F)c2)cc1[N+](=O)[O-] | 58.8% (active) |
| Cc1ccc(-n2c(SCC(=O)Nc3cccc4ccccc34)nnc2-c2ccccn2)cc1 | 14.2% |
| COc1ccc(/C=C2\CC3(OC(C)=O)CCCN2C3)cc1 (stereo not given) | -13.1% |
| CCc1ccc(-c2nn(-c3ccccc3)cc2CSC(=N)N)cc1 | -5% |
| CC[n+]1cc(C)ccc1/C=C/c1ccc(N(C)C)cc1 | 74.1% (active) |
| CCOc1ccc(Br)cc1CSC(=N)N | 22.1% |
| O=C(OC12CCCN(C1)/C(=C/c1cccnc1)C2)C1CCCC1 (stereo not given) | 0.25% |
| CCc1c(C)nc(SCC(=O)NC2CCCC2)[nH]c1=O | 11.9% |
| O=C(NCc1ccco1)C1CCCN(S(=O)(=O)c2ccc(Cl)s2)C1 (stereo not given) | -2.82% |
| C=CCSc1nsc(NC(=O)Nc2cccc(C(C)=O)c2)n1 | 38.1% (active) |
| COc1ccc(N2CCN(CCNS(=O)(=O)c3ccc(C(C)(C)C)cc3)CC2)cc1 | 2.21% |
| CCOC(=O)c1csc(NC(=O)C2CCCN(S(=O)(=O)c3ccc(Cl)s3)C2)n1 (stereo not given) | 22.3% |
| Oc1ccc(/C=C/c2c(F)cccc2F)c2cccnc12 | 14.9% |
| CCCCCc1c(-c2ccc(OC)c(OC)c2)ncn1CCc1ccccc1OC | 57% (active) |
| O=C(c1c(F)cccc1Cl)N1CCN(S(=O)(=O)c2ccc3c(c2)OCCCO3)CC1 | 18% |
| C[C@@H]1COc2cccc(N3CCCC3)c2S(=O)(=O)N1C | -14.7% |
| O=C(COc1ccccc1)Nc1ccc(N2CCN(C(=O)c3cccs3)CC2)cc1 | -0.29% |
| C=CCC1(CC=C)CCCN1C(=O)c1cc(COc2ccc(-n3cncn3)cc2)on1 | 53% (active) |
| CCOC(=O)[C@]12CCCC=C1N(Cc1ccc(OC)cc1)C(=O)[C@@H]2CC(=O)NCc1cccs1 | 6.16% |
| COC(=O)c1cccc(Cn2ccc3ccc(-c4ccc5ccn(C(=O)C6CCCCC6)c5c4)cc32)c1 | -12.6% |
| O=S1(=O)c2ccc(Br)cc2OC[C@@H](Cc2ccccc2)N1Cc1cn(Cc2ccco2)nn1 | 8.82% |
| Clc1ccc(-n2c(SC/C=C/c3ccccc3)nnc2-c2ccco2)cc1 | 13.9% |
| O=C(NC1CCC1)c1ccc(C#CC2CC2)cn1 | -23.3% |
| CN(C(=O)c1cccc(NC(=O)Cc2ccc(NC(=O)C3CCN(C(=O)C4CCCCC4)CC3)cc2)c1)C1CCC1 | -2.15% |
| O=C(c1cccc(C(F)(F)F)c1)N1CC[C@H]2[C@H](CCCN2Cc2cc(F)cc(F)c2)C1 | 2.53% |
| O=C(CSc1nnc(-c2ccccn2)n1-c1ccc(Cl)cc1)Nc1ccccc1-c1ccccc1 | 7.79% |

| Structure (SMILES) | inhibition |
| --- | --- |
| Cc1ccc(S(=O)(=O)N2CCC3(CC2)OCCO3)c(C)c1 | 0.83% |
| Cc1ccc(C)c(N2CCN(C(=O)CCCCCn3c(=S)[nH]c4ccc(N5CCOCC5)cc4c3=O)CC2)c1 | 44.7% (active) |
| CCC(CO)Nc1cccc2c1S(=O)(=O)N(Cc1cn(Cc3ccccc3C(F)(F)F)nn1)Cc1ccccc1O2 (stereo not given) | -2% |
| CCCCC(=O)N[C@@H]1CC[C@@]23CCCN2C(=O)CCC[C@H]3[C@H]1C | -2.57% |
| C[C@H]1CCC/C=C/C(=O)c2c(O)cc(O)cc2CC(=O)O1 | 38.3% (active) |
| CCn1c(=O)c(=O)[nH]c2c(=O)oc3ccc(S(=O)(=O)Nc4ccc(OC)cc4)cc3c21 | 4.47% |
| COc1cccc(CNc2ncc(-c3ccccc3)n2C)c1 | -0.1% |
| Cn1nccc1C(=O)NC1CCCc2c1cnn2-c1ccccc1F (stereo not given) | 63.7% (active) |
| CN(C(=O)c1cccc(NC(=O)Cc2cccc(NC(=O)C3CCCN(C(=O)C4CC4)C3)c2)c1)C1CCC1 (stereo not given) | 2.2% |
| Cc1ccc(NC(=O)c2ccc(S(=O)(=O)NCC3CCCO3)cc2)cc1C (stereo not given) | -13.5% |
| CC1(C(=O)NS(=O)(=O)c2ccccc2)CCN1C(=O)Cc1ccc(-c2ccccc2)cc1 (stereo not given) | -9.63% |
| CC1CCN(c2ccc(C(=O)O)cc2NS(=O)(=O)c2ccc(Br)s2)CC1 | -3.26% |
| COc1ccc(NC(=O)CCCN2C(=O)C(c3ccccc3)Oc3cccnc32)cc1 (stereo not given) | -1.91% |
| COC(=O)[C@]12C[C@H](CC(=O)N3CCN(C(=O)C4CC4)CC3)C(=O)N(CCC3=CCCCC3)C1=C[C@H](C(C)C)O[C@@H]2C1CC1 | 5.77% |
| CCOC(=O)C1(Cc2cccc(OC)c2)CCN(Cc2csc(C(C)=O)c2)CC1 | -6.31% |
| COc1ccc(-c2nnc(SCC(=O)c3ccc4c(c3)OCCO4)o2)cc1 | 17.8% |
| CCn1c(=O)n2n(c1=O)[C@@]1(C=C3CCCC[C@H]32)N=C(NC(=O)c2ccccc2)N(Cc2ccccc2)[C@H]1Cc1ccccc1 | 22.3% |
| CC(C)(CNC(=O)c1ccc(Cl)c(S(=O)(=O)N2CCc3ccccc3C2)c1)N1CCOCC1 | 65% (active) |
| COc1ccc(C(=O)CSc2nnc(-c3cnccn3)n2-c2ccc(C)cc2)cc1 | 3.51% |
| CC(C)(C)c1ccc(Oc2ccc(N)cc2)cc1 | 100% (active) |
| C=C(C)C#CC(Cc1ccccc1)NCC1CC1 (stereo not given) | 7.7% |
| CCCCNC(=O)C[C@@H]1C(=O)N(CCc2ccc(Cl)cc2)C2=CCCC[C@]21C(=O)OCC | 15.3% |
| O=C1CCC2(CCC(c3ccc(Cl)cc3)CC2)N1CCO (stereo not given) | 20.9% |
| COCC(C)n1c(SCC(=O)NC2CCCCC2C)nc2ccccc2c1=O (stereo not given) | 1.47% |
| COc1cccc(-c2cc3nc(NCc4ccccc4OC)n(C)c(=O)c3s2)c1 | -9.04% |
| CCN(CC)S(=O)(=O)c1ccc(N(C)Cc2ccc(C(F)(F)F)cc2)nc1 | 41.6% (active) |
| Cc1c[nH]c2cccc(-c3ccc(Cl)cc3)c12 | 1.03% |
